Screening data deposited in PubChem BioAssay by Broad Institute.
Only some compounds are listed: those with a hit (about 6.8% of all), similar ones and a draw of the others.
C diff HTS – C. difficile growth inhibition | Clostridium difficile clinical isolate growth, OD600, 24 h; hits give low values | growth activity, negative = inhibition, % at 16 µg/mL (by protocol) | hit rate 0.25% among 86,000;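 active means mean growth activity at or below -80% and every replicate also at or below -80%; inconclusive means mean at or below -80% but some replicate above -80%; inactive means mean growth activity above -80%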;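 further: 0% = DMSO wells and -100% = levofloxacin 16 µg/mL wells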
Tcruzi prolif – T. cruzi proliferation inhibition; hit rate 5.9% among 77,000; AID 624255; T. cruzi beta-gal in NIH3T3, GalScreen luminescence, 90 h; inhibition, % at 8.34 µM;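 active means mean inhibition above about 93%, with at least 55% of replicates each passing it, limit read from the data, passing the limit was not always enough; inconclusive means only one of those two conditions holds; inactive means neither condition holds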
Pf Dd2 growth – blocks growth of Plasmodium falciparum Dd2 parasites; P. falciparum Dd2 growth, SYBR Green, 72 h; hits give low values; activity change, % at 10 µM; hit rate 2.3% among 94,000; AID 1159554; in the data active means activity change below about -80%; inconclusive means no clear call, values can overlap the other calls
Active calls of the source: *; u = inconclusive; x = no result given; ! = repeats disagree.

SMILES	C diff HTS	Tcruzi prolif	Pf Dd2 growth
CC(C)CC#Cc1cnc2c(c1)C(=O)N([C@H](C)CO)C[C@H](C)[C@@H](CN(C)C(=O)CCN1CCCCC1)O2	9.5	25.4	-36.2
N#C[C@H]1[C@@H](c2ccccc2-c2ccccc2F)[C@@H](CO)N1C(=O)C1CCOCC1	-7.4	x	-94.9*
C[C@@H]1CCCCO[C@@H](CN(C)C(=O)Nc2cccc3ccccc23)[C@H](C)CN([C@@H](C)CO)C(=O)c2cc(NC(=O)Cc3ccccc3)ccc2O1	11.9	94.8	-80.5*
O=C(C[C@@H]1C=C[C@H](NC(=O)C2CC2)[C@@H](CO)O1)NCC1CC1	-0.6	x	1.8
Cc1cccc(-c2ccc([C@H]3[C@@H](CO)N4CCCCN(Cc5ccncc5)C[C@H]34)cc2)c1	-11.7	86.1	-51.2
CN1c2ccc(Br)cc2[C@@H]2[C@@H](CCN2C(=O)C2CC2)[C@H]1CO	-4.5	60.7	-46.8
CC(C)CC#Cc1ccc2c(c1)O[C@@H](CN(C)Cc1ccc3c(c1)OCO3)[C@H](C)CN([C@@H](C)CO)S2(=O)=O	13.6	72.1	-81.3*
C[C@H](CO)N1C[C@H](C)[C@@H](CN(C)C)OCCCC[C@H](C)Oc2ccc(NC(=O)NC3CCCCC3)cc2C1=O	0.9	-2.6	x
C/C=C/c1ccc2c(c1)O[C@H](CN(C)Cc1cccc(F)c1)[C@H](C)CN([C@@H](C)CO)S2(=O)=O	-7.0	x	8.0
O=C(NCC[C@@H]1CC[C@@H](NC(=O)Nc2cc(F)ccc2F)[C@@H](CO)O1)Nc1ccc(F)cc1	-3.9	x	x
COc1ccc(-c2ccc([C@@H]3[C@H]4CN(C(=O)NC(C)C)CCCCN4[C@H]3CO)cc2)cc1	0.7	68.8	11.3
Cc1ccc(S(=O)(=O)N(C)C[C@@H]2Oc3ccc(NC(=O)CCN4CCOCC4)cc3CC(=O)N([C@H](C)CO)C[C@@H]2C)cc1	3.2	41.8	-9.9
Cc1ccc(S(=O)(=O)Nc2ccc3c(c2)C(=O)N([C@H](C)CO)C[C@@H](C)[C@@H](CN(C)C(=O)NC2CCCCC2)OCCCC[C@@H](C)O3)cc1	1.0	68.3	-67.5
C[C@@H]1CN([C@H](C)CO)C(=O)c2c(c3ccccc3n2C)-c2ccccc2CO[C@@H]1CN(C)C(=O)Nc1ccc(-c2ccccc2)cc1	-2.6	x	-82.6*
COc1ccc(S(=O)(=O)N(C)C[C@H]2Oc3ccc(NC(=O)Cn4cnnn4)cc3C(=O)N([C@H](C)CO)C[C@H]2C)cc1	-0.5	49.6	-8.4
COc1ccc(NC(=O)N(C)C[C@H]2OCCCC[C@@H](C)Oc3ccc(NC(=O)Nc4ccc(C(F)(F)F)cc4)cc3C(=O)N([C@@H](C)CO)C[C@@H]2C)cc1	0.8	83.1	-83.7*
COc1ccc2c3c(n(C)c2c1)[C@@H](CO)N(Cc1ccccc1F)CC31CCN(CC2CC2)CC1	4.0	x	-88.0*
O=C(Nc1ccc2c(c1)[C@@H]1C[C@H](CC(=O)N3CCCCC3)O[C@H](CO)[C@@H]1O2)c1ccc2c(c1)OCO2	1.0	8.1	-19.6
CCN1CC(=O)N2[C@@H](CO)[C@H](c3ccc(-c4cccnc4)cc3)[C@@H]2C1	-3.7	x	22.4
C[C@H](CO)N1C[C@H](C)[C@H](CN(C)Cc2ccc(Oc3ccccc3)cc2)Oc2ccc(NC(=O)Cc3cn(C)c4ccccc34)cc2CC1=O	9.0	35.9	-82.7*
C[C@@H]1CN([C@H](C)CO)C(=O)c2c(c3ccccc3n2C)-c2ccccc2CO[C@H]1CN(C)S(=O)(=O)c1ccccc1	x	72.2	-75.0
CNC[C@@H]1OCCCC[C@H](C)Oc2ccc(NS(=O)(=O)c3ccc(OC)cc3)cc2C(=O)N([C@H](C)CO)C[C@H]1C	-1.9	-14.0	21.0
CN(C)C(=O)c1ccc(-c2ccc([C@H]3[C@@H](CO)N4CCCCN(S(C)(=O)=O)C[C@H]34)cc2)cc1	15.3	83.3	15.5
C[C@H]1CN([C@@H](C)CO)S(=O)(=O)c2ccc(C3=CCCC3)cc2O[C@H]1CN(C)Cc1cncnc1	6.3	6.6	-46.0
C[C@H](CO)N1C[C@H](C)[C@H](CN(C)C(=O)Nc2cccc3ccccc23)Oc2ccc(NC(=O)Cc3cn(C)c4ccccc34)cc2CC1=O	-4.4	43.4	-84.9*
SMILES	C diff HTS	Tcruzi prolif	Pf Dd2 growth
C[C@H]1CN([C@@H](C)CO)S(=O)(=O)c2ccc(C3=CCCCC3)cc2O[C@H]1CN(C)C(=O)c1ccccc1	-3.7	65.1	-37.2
COc1cccc(C#Cc2ccc([C@@H]3[C@@H](CO)N4C(=O)CN(C(=O)c5ccccc5)C[C@@H]34)cc2)c1	-4.8	x	-90.6*
Cc1cccc(S(=O)(=O)N2C[C@@H](O)COC[C@@H]3O[C@@H](CC(=O)N4CCN(C)CC4)CC[C@H]32)c1	-4.4	10.7	-5.6
O=S(=O)(c1ccc(F)cc1)N1CCCCN2[C@H](CO)[C@H](c3ccc(C#CC4CCCC4)cc3)[C@H]2C1	38.2	84.2	-67.0
CCC(=O)N1CC2(CCN(Cc3cccnc3)CC2)c2c(n(C)c3cc(OC)ccc23)[C@@H]1CO	-5.7	x	-59.2
C/C=C/c1ccc([C@@H]2[C@H](CO)N(CC3CC3)C23CN(C(=O)c2ccc4c(c2)OCO4)C3)cc1	22.5	x	-82.5*
C[C@@H]1CN([C@@H](C)CO)C(=O)c2cc(-c3cncnc3)cnc2O[C@@H]1CN(C)C(=O)Nc1ccc2c(c1)OCO2	-6.0	44.3	58.5
COc1cccc(-c2ccc3c(c2)[C@H]2[C@H](CCN2C(=O)C2CCCCC2)[C@@H](CO)N3)c1	-4.5	x	-87.9*
O=C(NC[C@@H]1[C@H](c2ccccc2)[C@H](CO)N1C(=O)C1CC1)NC1CCCC1	0.4	36.3	10.6
C[C@H](CO)N1C[C@H](C)[C@@H](CN(C)Cc2ccccc2)Oc2c(NC(=O)Nc3ccc(C(F)(F)F)cc3)cccc2C1=O	12.6	29.8	-7.4
COCC(=O)N1CCCCN2[C@H](C1)[C@@H](c1ccc(-c3ccc(C)cc3)cc1)[C@@H]2CO	-9.7	-8.6	8.0
COc1ccc2c3c([nH]c2c1)[C@H](CO)N(Cc1ccccn1)CC31CN(Cc2cccc(F)c2)C1	x	x	42.3
C[C@@H]1CCCCO[C@H](CN(C)C(=O)Nc2cccc3ccccc23)[C@@H](C)CN([C@@H](C)CO)C(=O)c2cc(NC(=O)Cc3ccccc3)ccc2O1	4.9	83.4	-68.9
COc1ccc2c3c(n(C)c2c1)[C@@H](CO)N(Cc1ccccc1OC)CC31CCN(CC2CC2)CC1	13.2	x	-90.7*
C[C@H](CO)N1C[C@H](C)[C@H](CN(C)Cc2ccc(C(=O)Nc3ccccc3N)cc2)Oc2ccc(NC(=O)Cc3ccccc3)cc2C1=O	5.6	x	-84.4*
O=C(Nc1ccccc1F)N[C@@H]1CC[C@@H](CCNS(=O)(=O)c2ccccc2)O[C@H]1CO	-1.8	-18.7	-1.0
